The source of these data is PubChem BioAssay (Tox21).

Experiment [1] can be described thus: Nuclear factor erythroid 2-related factor 2/antioxidant responsive element (Nrf2/ARE) small molecule agonists: luciferase reporter gene qHTS assay in human keratinocytes (AID 1919969). Also: nearly all actives have a fitted effect of over 35% in size. Also: potency is read from the fitted curve at half-maximal effect.
The target of experiment [2] is KiSS-1 receptor (Homo sapiens) (UniProt Q969F8). The experiment is described as follows: Human kisspeptin (KISS1R) small molecule agonists, calcium flux assay in KISS1R-HEK293 cells (AID 1920064; active = well fitted activation curve with a large enough effect in the repeat runs). The method in brief: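 Concentration-response testing used 15 concentrations in triplicate on human KISS1R-expressing HEK293 cells. Calcium-dependent fluorescence (Ex/Em 480/540) was followed kinetically for 3 min after compound transfer.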
Sequence of KiSS-1 receptor (Homo sapiens) (Q969F8 whole entry, looked up): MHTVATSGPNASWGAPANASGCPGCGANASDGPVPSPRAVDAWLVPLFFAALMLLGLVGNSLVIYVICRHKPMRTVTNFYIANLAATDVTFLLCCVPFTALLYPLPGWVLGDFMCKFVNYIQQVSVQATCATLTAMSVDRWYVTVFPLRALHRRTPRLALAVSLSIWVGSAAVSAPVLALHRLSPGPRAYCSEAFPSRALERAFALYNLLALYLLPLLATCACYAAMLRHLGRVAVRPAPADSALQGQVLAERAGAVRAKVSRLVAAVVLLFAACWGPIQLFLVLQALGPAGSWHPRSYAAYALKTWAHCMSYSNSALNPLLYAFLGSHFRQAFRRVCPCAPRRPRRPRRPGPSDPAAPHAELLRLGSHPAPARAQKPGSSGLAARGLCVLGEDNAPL
In general terms: Calcium assays in cells follow changes in intracellular calcium, usually with a dye or a luminescent sensor.

The nature of experiment [3]: G protein-coupled receptor (GPCR) small molecule agonists, calcium flux assay: HEK293 wild type cell line counter screen (AID 1920065). The method in brief:
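Fluorescence intensity signals activation. After overnight (18 h) culture and a 1 h calcium dye load at 37 C, compounds are added by pin tool and the plate read at 480/540 nm for 3 min in 1 s steps.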

Experiment [4] addresses 5-hydroxytryptamine receptor 2A (Homo sapiens) (UniProt P28223). The experiment is described as follows: 5-hydroxytryptamine receptor 2A (HTR2A) small molecule antagonists, cell-based qHTS assay (AID 1963586). Also: nearly all actives have a fitted effect of over 45% in size. Also: potency is read from the fitted curve at half-maximal effect. In a few lines: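 CHO cells stably expressing human HTR2A were plated for 18 h at 37 C, then loaded with calcium dye for 1 h. Compounds were preincubated 5 min at room temperature before DOI (4 nM solution) was added. Kinetic fluorescence was read for 3 min.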

In experiment [5] the target is Muscarinic acetylcholine receptor M1 (Homo sapiens) (UniProt P11229). The experiment is described as follows: Cholinergic receptor muscarinic 1 (CHRM1) small molecule agonists, cell-based qHTS assay (AID 1963589). Also: nearly all actives have a fitted effect of over 35% in size. The method in brief: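 Fluorescent calcium dye reports M1 activation in stably transfected CHO cells. Compounds, 15 concentrations, added after 1 h dye loading at 37 C; kinetic reading at 1 sec intervals.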
Sequence of Muscarinic acetylcholine receptor M1 (Homo sapiens) (P11229 whole entry, looked up): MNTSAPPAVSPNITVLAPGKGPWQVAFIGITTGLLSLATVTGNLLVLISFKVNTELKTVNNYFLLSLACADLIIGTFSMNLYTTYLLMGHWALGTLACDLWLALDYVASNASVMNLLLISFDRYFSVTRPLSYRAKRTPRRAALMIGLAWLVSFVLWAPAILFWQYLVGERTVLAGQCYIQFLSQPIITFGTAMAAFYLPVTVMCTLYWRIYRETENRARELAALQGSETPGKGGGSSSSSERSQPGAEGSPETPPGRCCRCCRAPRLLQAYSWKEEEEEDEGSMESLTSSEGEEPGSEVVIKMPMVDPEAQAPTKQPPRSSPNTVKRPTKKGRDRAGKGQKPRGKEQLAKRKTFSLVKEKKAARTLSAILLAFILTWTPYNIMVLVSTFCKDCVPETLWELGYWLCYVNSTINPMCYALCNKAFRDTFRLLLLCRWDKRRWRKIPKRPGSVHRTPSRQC
A general note: Quantitative high-throughput screening tests each substance at several concentrations.

A short description of experiment [6]: cAMP Responsive Elements (CRE) small molecule agonists, cell-based qHTS assay (AID 1963590). Also: potency is read from the fitted curve at half-maximal effect. The method in brief:
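Compound exposure lasted 3 h at 37 C/5% CO2 in CRE-bla HEK 293T cells grown in assay medium with 10% dialyzed FBS and 25 mM HEPES. Reporter signal came from LiveBLAzer B/G FRET substrate, 2 h, room temperature.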

The nature of experiment [7]: cAMP Responsive Elements (CRE) small molecule antagonists, cell-based qHTS assay (AID 1963591; active = well fitted inhibition curve with a large enough effect in the signal ratio in the repeat runs, not every such curve was filed as active; the % refers to the signal ratio). The method in brief:
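Stimulation used NKH477 at a final 0.25 uM for 3 h in compound-treated CRE-bla HEK293T cells, seeded 18 h beforehand. Reporter activity was measured with LiveBLAzer B/G FRET substrate after 2 h at room temperature.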

Experiment [8] deals with Beta-2 adrenergic receptor (Homo sapiens) (UniProt P07550). Nature of the experiment: Adrenergic beta2 receptor (ADRB2) small molecule antagonists, cell-based qHTS assay (AID 1963592). Also: nearly all actives have a fitted effect of over 50% in size. Also: potency is read from the fitted curve at half-maximal effect. In a few lines:
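Assay format: CHO-ADRB2 cells, 18-20hr seeding at 37C/5% CO2, then compound plus 1nM isoproterenol agonist mix for 0.5hr RT. Homogeneous time-resolved fluorescence cAMP detection after 1hr, expressed as 665/615 nm ratio.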

Experiment [9] has the same target. The experiment is described as follows: Adrenergic beta2 receptor (ADRB2) small molecule agonists, cell-based qHTS assay (AID 1963593).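 Also: CHO cells stably overexpressing human ADRB2.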 In a few lines:
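CHO cells stably over-expressing ADRB2 were plated overnight at 37C, then dosed with compounds plus a stimulation mix containing 100uM IBMX and 25uM Ro-20-1724 for 0.5hr at room temperature. cAMP was measured by HTRF competition, 1hr.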

Experiment [10] concerns the target D(2) dopamine receptor (Homo sapiens) (UniProt P14416). The experiment is described as follows: Dopamine D2 receptor (DRD2) small molecule agonists, cell-based qHTS assay (AID 1963594). Also: nearly all actives have a fitted effect of over 35% in size. In a few lines: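 cAMP accumulation in DRD2-HEK293 cells measured by HTRF after 1 h detection; compounds added 10 min before NKH477 (200nM […]) forskolin-analogue stimulation, 30 min at room temperature, with Ro20-1724 present at 0.1 mM final.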

Experiment [11] concerns the target Gonadotropin-releasing hormone receptor (Homo sapiens) (UniProt P30968). The experiment is described as follows: Human gonadotropin-releasing hormone receptor (GnRHR) small molecule agonists, calcium flux assay in GnRHR-HEK293 cells (AID 1920063). Also: nearly all actives have a fitted effect of over 35% in size. In a few lines: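 Intracellular calcium rise is the read-out: engineered human GnRHR HEK293 cells, dye-loaded, are exposed to DMSO-dissolved compounds and fluorescence at Ex/Em 480/540 is tracked for 3 min.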

The nature of experiment [12]: p53 small molecule agonists, cell-based qHTS assay with human liver microsomes: qHTS cell viability counter screen (AID 1963579). Also: nearly all actives have a fitted effect of over 45% in size. Also: potency is read from the fitted curve at half-maximal effect. The method in brief:
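HLM-supplemented (0.5 mg/mL final) and NADPH-supplemented (0.5 mg/mL final) p53RE-bla cultures, 4,000 cells per well, were dosed with compounds in DMSO for 16 h at 37 C; luminescent ATP detection (CellTiter-Glo, 30 min, room temperature) quantified surviving cells.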

Experiment [13] is described as follows: p53 small molecule agonists, cell-based qHTS assay with rat liver microsomes: qHTS cell viability counter screen (AID 1963580). Also: nearly all actives have a fitted effect of over 45% in size. In a few lines:
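Rat liver microsome (0.5 mg/mL final) and NADPH (0.5 mg/mL final) co-incubation with compounds for 16 h at 37 C on HCT-116 p53RE-bla cells; cytotoxicity taken from intracellular ATP luminescence.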

Experiment [14] deals with D(2) dopamine receptor (Homo sapiens) (UniProt P14416). The experiment is described as follows: Dopamine D2 receptor (DRD2) small molecule antagonists, cell-based qHTS assay (AID 1963595; active = well fitted inhibition curve with a large enough effect in the signal ratio in the repeat runs, with a control signal flat; the % refers to the signal ratio). The method in brief: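 In this cell-based antagonist screen, compounds act for 10 min at room temperature before a 30 min challenge with 12 nM quinpirole and 200 nM NKH477. cAMP is quantified by HTRF competition in DRD2-HEK293 cells containing 0.1 mM Ro20-1724.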
Sequence of D(2) dopamine receptor (Homo sapiens) (P14416 whole entry, looked up): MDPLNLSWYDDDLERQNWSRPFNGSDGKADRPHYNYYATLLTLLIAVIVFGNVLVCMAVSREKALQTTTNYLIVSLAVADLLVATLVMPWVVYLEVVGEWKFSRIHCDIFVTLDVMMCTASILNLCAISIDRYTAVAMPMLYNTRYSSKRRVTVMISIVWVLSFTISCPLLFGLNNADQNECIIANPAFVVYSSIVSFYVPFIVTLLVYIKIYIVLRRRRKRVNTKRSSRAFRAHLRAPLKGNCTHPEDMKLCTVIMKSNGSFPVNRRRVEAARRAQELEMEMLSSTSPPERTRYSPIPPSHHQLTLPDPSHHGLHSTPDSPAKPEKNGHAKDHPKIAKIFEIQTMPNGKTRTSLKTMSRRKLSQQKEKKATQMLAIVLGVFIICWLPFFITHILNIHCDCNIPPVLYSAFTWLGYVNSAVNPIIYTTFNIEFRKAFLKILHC

Experiment [15] can be described thus: p53 small molecule agonists, cell-based qHTS assay: qHTS cell viability counter screen (AID 1963581). Also: nearly all actives have a fitted effect of over 45% in size. The method in brief: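 Luminescence from CellTiter-Glo, reflecting ATP content, serves as the cytotoxicity measure; it is taken after the 2 h reporter substrate step in HCT-116 p53RE-bla cells dosed for 16 h at 37 C.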
Experiment [16] in a line: p53 small molecule agonists, cell-based qHTS assay (AID 1963582; active = well fitted activation curve with a large enough effect in the signal ratio in the repeat runs, not every such curve was filed as active; the % refers to the signal ratio). The method in brief: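 After plating, p53RE-bla cells sat 5 h in the incubator; compounds or DMSO vehicle were pinned in; a 16 h incubation at 37 C followed; FRET substrate was added and, 2 h later at RT, fluorescence was measured.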
The target of experiment [17] is 5-hydroxytryptamine receptor 2A (Homo sapiens) (UniProt P28223). The experiment is described as follows: 5-hydroxytryptamine receptor 2A (HTR2A) small molecule agonists, cell-based qHTS assay (AID 1963587). Also: nearly all actives have a fitted effect of over 30% in size. In a few lines:
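Kinetic calcium-flux fluorescence (2 min, 1 sec intervals) after compound addition in agonist mode. HTR2A-CHO cells were cultured 18 h, then dye-loaded 1 h at 37 C.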

In experiment [18] the target is Muscarinic acetylcholine receptor M1 (Homo sapiens) (UniProt P11229). Nature of the experiment: Cholinergic receptor muscarinic 1 (CHRM1) small molecule antagonists, cell-based qHTS assay (AID 1963588). Also: nearly all actives have a fitted effect of over 40% in size. In a few lines:
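Compounds were tested at 15 concentrations in three independent runs. Dye-loaded CHRM1-CHO cells were exposed 5 min at room temperature before stimulation by acetylcholine added at 50nM. Intracellular calcium was read kinetically on FDSS for 3 min.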

The nature of experiment [19]: p53 small molecule agonists, cell-based qHTS assay with human liver microsomes (AID 1963577).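 Also: p53 response element beta-lactamase reporter cells with liver microsomes plus NADPH.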 The method in brief:
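Reporter activation was measured by LiveBLAzer fluorescence intensity in p53RE-bla cells, which had been exposed to compounds for 16 h at 37 C alongside 0.5 mg/mL human liver microsomes and 0.5 mg/mL NADPH (final concentrations).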

A short description of experiment [20]: p53 small molecule agonists, cell-based qHTS assay with rat liver microsomes (AID 1963578). In a few lines:
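Compound in DMSO added to p53RE-bla cells 5 h post-plating; rat microsomes/NADPH 0.5 mg/mL final; 16 h, 37 C; LiveBLAzer 2 h RT.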

The structures appear in SMILES notation. Values joined by “and” are separate entries in the source; they are usually repeats but may differ in a detail not shown here. Equal entries are not always repeated. Results filed as inconclusive are left out. Some structures have more than one record in an assay (separate samples or runs), and their calls can disagree. Active and inactive are the calls of the source. Unless noted, calls follow the shape of the full dose curve.

Sequence of Gonadotropin-releasing hormone receptor (Homo sapiens) (P30968 whole entry, looked up): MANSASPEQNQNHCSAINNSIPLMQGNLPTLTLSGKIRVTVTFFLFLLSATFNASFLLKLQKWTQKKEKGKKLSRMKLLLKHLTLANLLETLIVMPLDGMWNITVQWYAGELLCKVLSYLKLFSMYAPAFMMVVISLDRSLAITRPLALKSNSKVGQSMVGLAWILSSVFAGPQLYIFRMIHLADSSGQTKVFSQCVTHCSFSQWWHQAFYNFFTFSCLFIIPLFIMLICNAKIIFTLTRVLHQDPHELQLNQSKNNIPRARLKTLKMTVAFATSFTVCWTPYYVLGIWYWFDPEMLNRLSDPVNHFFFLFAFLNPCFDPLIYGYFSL
Sequence of Beta-2 adrenergic receptor (Homo sapiens) (P07550 whole entry, looked up): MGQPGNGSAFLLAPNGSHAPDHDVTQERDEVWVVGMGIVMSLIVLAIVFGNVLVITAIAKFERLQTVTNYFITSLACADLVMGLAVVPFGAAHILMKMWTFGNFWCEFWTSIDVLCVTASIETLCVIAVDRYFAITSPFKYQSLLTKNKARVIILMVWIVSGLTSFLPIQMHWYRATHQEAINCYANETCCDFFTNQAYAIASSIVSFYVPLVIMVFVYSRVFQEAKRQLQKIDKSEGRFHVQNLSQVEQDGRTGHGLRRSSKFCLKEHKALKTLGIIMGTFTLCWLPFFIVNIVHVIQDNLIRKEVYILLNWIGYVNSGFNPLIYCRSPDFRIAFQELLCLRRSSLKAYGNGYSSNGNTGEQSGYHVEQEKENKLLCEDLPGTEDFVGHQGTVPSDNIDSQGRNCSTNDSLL
Sequence of 5-hydroxytryptamine receptor 2A (Homo sapiens) (P28223 whole entry, looked up): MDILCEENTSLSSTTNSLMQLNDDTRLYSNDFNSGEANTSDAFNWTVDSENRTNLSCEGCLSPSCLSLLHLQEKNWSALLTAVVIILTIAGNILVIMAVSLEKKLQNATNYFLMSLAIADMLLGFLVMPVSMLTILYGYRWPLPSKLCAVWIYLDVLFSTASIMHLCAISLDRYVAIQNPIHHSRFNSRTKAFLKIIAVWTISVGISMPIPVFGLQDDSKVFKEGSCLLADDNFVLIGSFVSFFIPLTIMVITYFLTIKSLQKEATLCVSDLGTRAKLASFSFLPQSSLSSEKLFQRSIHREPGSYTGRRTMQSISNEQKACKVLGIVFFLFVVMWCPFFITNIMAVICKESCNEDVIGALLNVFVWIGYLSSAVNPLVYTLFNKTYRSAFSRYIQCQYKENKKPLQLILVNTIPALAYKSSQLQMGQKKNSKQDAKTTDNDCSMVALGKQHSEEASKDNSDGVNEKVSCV

In the case of `CCCCCCCCCCCCn1cc[n+](C)c1`, the Potency entry in experiment [1], in experiment [2], in [3], in [5], in experiment [6] and in experiment [7] was “inactive” each time. For the same molecule, the Potency entry in experiment [8], in [9] and in experiment [10] was “inactive” each time. The Potency result in experiment [4] was “inactive and 33.7 µM (active)”.

For `C=C(C)[C@H]1Cc2c(ccc3c2O[C@@H]2COc4cc(OC)c(OC)cc4[C@@H]2C3=O)O1`, the Potency in experiment [1] is 13.9 µM (active) and 13.7 µM (active) and inactive. Besides, the Potency result in experiment [11], in experiment [2], in [3], in experiment [12], in experiment [13] and in [7] was “inactive” in each case. Moreover, the Potency entry in experiment [8], in experiment [9], in experiment [10] and in [14] was “inactive” in each case.

In the case of `CCCN(CCOc1c(Cl)cc(Cl)cc1Cl)C(=O)n1ccnc1`, the Potency result in experiment [1], in experiment [11], in [2], in experiment [3], in experiment [12] and in experiment [13] was “inactive” each time. Moreover, the Potency result in experiment [15], in [16], in experiment [4], in [17], in experiment [18] and in [5] was “inactive” throughout. The Potency result in [7], in [8], in experiment [10] and in [14] was “inactive” in each case. The Potency in [6] is 27.9 µM (active) and 48.6 µM (active).

With `CCBr`, the Potency result in experiment [1], in experiment [2], in experiment [3], in experiment [19], in [20] and in experiment [13] was “inactive” in each case. The Potency entry in experiment [15], in [16], in experiment [4], in experiment [17], in [18] and in experiment [5] was “inactive” each time. Besides, the Potency result in experiment [6], in [7], in experiment [8], in experiment [9], in experiment [10] and in experiment [14] was “inactive” throughout.

Consider `CCOC(=O)C(C)OC(=O)c1cc(Oc2ccc(C(F)(F)F)cc2Cl)ccc1[N+](=O)[O-]` (stereo unspecified), for which the Potency entry in experiment [1], in experiment [2], in [3], in experiment [19], in experiment [20] and in [12] was “inactive” in each case. For the same molecule, the Potency result in experiment [13], in experiment [15], in experiment [4], in experiment [18], in [5] and in experiment [6] was “inactive” throughout. Further, the Potency entry in [7], in [8], in experiment [10] and in experiment [14] was “inactive” each time.

Consider `C[C@]12CCC(=O)C[C@@H]1CC[C@@H]1[C@@H]2CC[C@]2(C)[C@@H](O)CC[C@@H]12`, for which the Potency entry in [11], in [2], in [3], in [19], in experiment [20] and in [13] was “inactive” each time. The Potency result in experiment [15], in [16] and in experiment [10] was “inactive” in each case. Also, the Potency in experiment [12] is 35.9 µM (active) and inactive; in experiment [8] it was 9.7 µM (active).

In the case of `CCCCOCCOC(C)=O`, the Potency result in experiment [11], in [2], in experiment [3], in experiment [19], in [20] and in experiment [12] was “inactive” each time. The Potency entry in experiment [15], in [16], in experiment [4], in experiment [17], in experiment [18] and in experiment [6] was “inactive” throughout. For the same molecule, the Potency entry in experiment [7], in [9] and in experiment [14] was “inactive” in each case.

On to `CCCC[n+]1ccccc1`, for which the Potency entry in experiment [1], in [11], in experiment [2], in experiment [3], in [12] and in [13] was “inactive” each time. The Potency entry in [15], in experiment [6], in experiment [7], in experiment [8], in [9] and in experiment [10] was “inactive” in each case. Besides, the Potency result in experiment [14] is “inactive”.
